PubChem BioAssay
Active and inactive are the calls of the source. Unless noted, the rule behind the calls is not given here.

Assays:
[1] = circadian clock period modulators, cell-based, LOPAC library, luminescence reporter (AID 2774); settings: circadian reporter cells, at 7 µM, actives lie on both sides;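 note: values are relative to mean of DMSO wells on each plate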
[2] = tested on: Hepatitis C virus NS3 helicase; test: HCV NS3 helicase inhibitors, primary screen, biochemical, fluorescence polarization, LOPAC1280 library (AID 687035; in the data active = inhibition above about 37%); settings: Purified HCV NS3 helicase, Cy5-dT15 ssDNA binding fluorescence polarization; stronger effect = higher value; concentration not given here
[3] = Cy5 fluorescence quenching or enhancement artefacts, artefact control for HCV NS3 helicase inhibitor project, biochemical, LOPAC1280 (AID 687037); settings: Cy5-DNA-NS3h complex fluorescence interference counterscreen
[4] = sensitizers of A549 cells to miR-34 induction, primary screen, imaging, A549 dox-inducible miR-34, nuclei and caspase counts (AID 1347080;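 active = compounds whose cell count with miR-34 switched on is under 0.7 times the count with it off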); settings: A549 miR-34 inducible, Hoechst nuclei count, 48 h
[5] = phospholipid biosynthesis inhibitors in animal cells, primary screen, cell-based, LOPAC library, screen 4 (AID 1347384); settings: phospholipid biosynthesis inhibition screen, at 10 µM
[6] = viability rescue of complex I mutant cybrids, primary screen, cell-based, galactose medium, ATP luminescence (AID 1645843;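 active = z-score of at least 1.8 in each of two replicates, scored against plate mean and spread of sample wells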;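 note: positive z means more ATP and so rescue of galactose-driven cybrid death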); settings: complex I mutant cybrid cells, 72 h, stronger effect = higher value
[7] = liver-stage malaria parasite growth inhibition, primary screen, cell-based, HepG2, luciferase luminescence, HepG2 viability (AID 624349; in the data active = parasite load remaining mostly below about 12%, no sharp cut-off; inactive = mostly above about 10%;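 note: 100% = mean of DMSO negative control wells on the same plate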); settings: P. berghei liver stage in HepG2, luciferase luminescence, concentration not given here; parasite load remaining: stronger effect = lower value; viability: measured here: HepG2 viability without parasites
[8] = stronger effect = lower value, cell number ratio, induced over uninduced
[9] = measured here: relative caspase fold change +Dox/-Dox
[10] = measured here: total cells with miR-34 induction, stronger effect = lower value
[11] = measured here: total cells without miR-34 induction

## O=c1cc(-c2ccccc2)[nH]c2nc(Cl)ccc12
[1]
  period change: -0.07 h (inactive)
[2]
  inhibition: -3% (inactive)
[3]
  fluorescence ratio (interference): 1 (inactive)
[4]; [8]
  fold change: 0.977 (inactive)
[4]; [9]
  fold change: 1.95
[4]; [10]
  cell count: 3650
[4]; [11]
  cell count: 3740
[5]
  outcome: inactive
[6]
  z-score: -0.5 (inactive)

## NC(=O)C1=CN(C2OC(COP(=O)(O)OP(=O)(O)OC[C@H]3O[C@@H](n4cnc5c(N)ncnc54)C(OP(=O)(O)O)[C@H]3O)C(O)C2O)C=CC1 (stereo not given in full)
[1]
  period change: -0.03 h (inactive)
[2]
  inhibition: -4% (inactive)
[3]
  fluorescence ratio (interference): 1 (inactive)
[4]; [8]
  fold change: 1.07 (inactive)
[4]; [9]
  fold change: 1.18
[4]; [10]
  cell count: 9810
[4]; [11]
  cell count: 9130
[5]
  outcome: inactive
[6]
  z-score: 1.12 (inactive)

## N#Cc1cc([N+](=O)[O-])c2sc(C(N)=O)[n+]([O-])c2c1
[7]
  parasite load remaining: 32.2% (inactive)
  viability: 76.2%
[2]
  inhibition: -4% (inactive)
[3]
  fluorescence ratio (interference): 1 (inactive)
[4]; [8]
  fold change: 1.08 (inactive)
[4]; [9]
  fold change: 1.61
[4]; [10]
  cell count: 7220
[4]; [11]
  cell count: 6660
[5]
  outcome: inactive
[6]
  z-score: -1.46 (inactive)

## O=Nc1ccc2oc(=O)ccc2c1
[1]
  period change: -0.05 h (inactive)
[2]
  inhibition: -2% (inactive)
[3]
  fluorescence ratio (interference): 1 (inactive)
[4]; [8]
  fold change: 1.06 (inactive)
[4]; [9]
  fold change: 0.992
[4]; [10]
  cell count: 10200
[4]; [11]
  cell count: 9600
[5]
  outcome: inactive
[6]
  z-score: -1.25 (inactive)

## N#C/C(=C\c1ccc(O)c(O)c1)C(=O)NCCc1ccccc1
[1]
  period change: -0.04 h (inactive)
[2]
  inhibition: 2% (inactive)
[3]
  fluorescence ratio (interference): 0.9 (inactive)
[4]; [8]
  fold change: 1.09 (inactive)
[4]; [9]
  fold change: 0.996
[4]; [10]
  cell count: 7900
[4]; [11]
  cell count: 7250
[5]
  outcome: inactive
[6]
  z-score: -1.06 (inactive)

## COc1ccc(/C=C2\COc3ccc(C)cc3C2=O)cc1O
[2]
  inhibition: 1% (inactive)
[3]
  fluorescence ratio (interference): 1 (inactive)
[4]; [8]
  fold change: 1.16 (inactive)
[4]; [9]
  fold change: 2.59
[4]; [10]
  cell count: 3090
[4]; [11]
  cell count: 2660
[5]
  outcome: inactive
[6]
  z-score: -1.36 (inactive)

## Oc1ccc(/C=C/c2ccc(/C=C/c3ccc(O)cc3)c(Br)c2)cc1
[2]
  inhibition: -3% (inactive)
[3]
  fluorescence ratio (interference): 1 (inactive)
[4]; [8]
  fold change: 1.33 (inactive)
[4]; [9]
  fold change: 1.11
[4]; [10]
  cell count: 3040
[4]; [11]
  cell count: 2280
[5]
  outcome: inactive
[6]
  z-score: 0.44 (inactive)

## C=CCNc1ncnc2ccc(Br)cc12
[2]
  inhibition: 0% (inactive)
[3]
  fluorescence ratio (interference): 1 (inactive)
[4]; [8]
  fold change: 0.949 (inactive)
[4]; [9]
  fold change: 0.896
[4]; [10]
  cell count: 7410
[4]; [11]
  cell count: 7810
[5]
  outcome: inactive
[6]
  z-score: -1.29 (inactive)

## OCC1O[C@H]([S-])[C@@H](O)C(O)[C@@H]1O.[Au+] (stereo not given in full)
[2]
  inhibition: 36% (inactive)
[3]
  fluorescence ratio (interference): 1 (inactive)
[4]; [8]
  fold change: 0.895 (inactive)
[4]; [9]
  fold change: 0.924
[4]; [10]
  cell count: 6430
[4]; [11]
  cell count: 7180
[5]
  outcome: inactive
[6]
  z-score: -1.29 (inactive)

## O=C1NCc2c1c1c3ccccc3[nH]c1c1[nH]c3ccccc3c21
[2]
  inhibition: -1% (inactive)
[3]
  fluorescence ratio (interference): 1 (inactive)
[4]; [8]
  fold change: 1.15 (inactive)
[4]; [9]
  fold change: 0.688
[4]; [10]
  cell count: 1560
[4]; [11]
  cell count: 1350
[5]
  outcome: inactive
[6]
  z-score: -0.89 (inactive)

## Cc1cc(NC2CCCCC2)nc(-n2nc(C)cc2C)n1
[2]
  inhibition: -5% (inactive)
[3]
  fluorescence ratio (interference): 1 (inactive)
[4]; [8]
  fold change: 1.09 (inactive)
[4]; [9]
  fold change: 0.728
[4]; [10]
  cell count: 9360
[4]; [11]
  cell count: 8610
[5]
  outcome: inactive
[6]
  z-score: -1.04 (inactive)

## N[C@H](CCCP(=O)(O)O)C(=O)O
[2]
  inhibition: -1% (inactive)
[3]
  fluorescence ratio (interference): 1.1 (inactive)
[4]; [8]
  fold change: 0.903 (inactive)
[4]; [9]
  fold change: 1.61
[4]; [10]
  cell count: 9420
[4]; [11]
  cell count: 10400
[5]
  outcome: inactive
[6]
  z-score: 0.08 (inactive)

## CC(C)c1cccc(C(C)C)c1N1C(=O)c2ccc(O)cc2C1=O
[2]
  inhibition: 0% (inactive)
[3]
  fluorescence ratio (interference): 0.9 (inactive)
[4]; [8]
  fold change: 1.39 (inactive)
[4]; [9]
  fold change: 0.841
[4]; [10]
  cell count: 1810
[4]; [11]
  cell count: 1300
[5]
  outcome: inactive
[6]
  z-score: 0.3 (inactive)

## Cn1ncc(S(=O)(=O)Cc2ccccc2)c(Br)c1=O
[2]
  inhibition: -3% (inactive)
[3]
  fluorescence ratio (interference): 0.9 (inactive)
[4]; [8]
  fold change: 1.14 (inactive)
[4]; [9]
  fold change: 1.46
[4]; [10]
  cell count: 2510
[4]; [11]
  cell count: 2200
[5]
  outcome: inactive
[6]
  z-score: -1.24 (inactive)

## CCOC(=O)C1=C(C)NC(C)=C(C(=O)OCC)C1c1c(F)c(F)c(F)c(F)c1F
[2]
  inhibition: -5% (inactive)
[3]
  fluorescence ratio (interference): 0.9 (inactive)
[4]; [8]
  fold change: 1.11 (inactive)
[4]; [9]
  fold change: 0.622
[4]; [10]
  cell count: 5220
[4]; [11]
  cell count: 4680
[5]
  outcome: inactive
[6]
  z-score: -0.415 (inactive)

## O=c1cc(-c2ccccc2F)[nH]c2cc3c(cc12)OCO3
[2]
  inhibition: -7% (inactive)
[3]
  fluorescence ratio (interference): 0.9 (inactive)
[4]; [8]
  fold change: 1.11 (inactive)
[4]; [9]
  fold change: 0.744
[4]; [10]
  cell count: 1710
[4]; [11]
  cell count: 1540
[5]
  outcome: inactive
[6]
  z-score: -0.62 (inactive)

## Brc1c(Br)c(Br)c2[nH]cnc2c1Br
[2]
  inhibition: 0% (inactive)
[3]
  fluorescence ratio (interference): 1 (inactive)
[4]; [8]
  fold change: 1.11 (inactive)
[4]; [9]
  fold change: 2.37
[4]; [10]
  cell count: 3750
[4]; [11]
  cell count: 3380
[5]
  outcome: inactive
[6]
  z-score: -1.17 (inactive)

## Cc1cc2c(cc1Cl)N(C(=O)Nc1ccc(Oc3cccnc3C)nc1)CC2
[2]
  inhibition: -2% (inactive)
[3]
  fluorescence ratio (interference): 0.9 (inactive)
[4]; [8]
  fold change: 0.93 (inactive)
[4]; [9]
  fold change: 1.1
[4]; [10]
  cell count: 4820
[4]; [11]
  cell count: 5180
[5]
  outcome: inactive
[6]
  z-score: -1.26 (inactive)

## O=c1[nH]c(=S)[nH]c(-c2ccccc2)c1Cc1c(O)ccc2ccccc12
[2]
  inhibition: 0% (inactive)
[3]
  fluorescence ratio (interference): 1 (inactive)
[4]; [8]
  fold change: 0.946 (inactive)
[4]; [9]
  fold change: 1.58
[4]; [10]
  cell count: 8710
[4]; [11]
  cell count: 9210
[5]
  outcome: inactive
[6]
  z-score: 0.53 (inactive)

## C=C1C[C@@]23CC[C@H]4[C@@](C)(CCC[C@@]4(C)C(=O)OC4OC(CO)C(O)C(O)C4O)[C@@H]2CC[C@]1(OC1OC(CO)C(O)C(O)C1OC1OC(CO)C(O)C(O)C1O)C3 (stereo not given in full)
[2]
  inhibition: -1% (inactive)
[3]
  fluorescence ratio (interference): 1 (inactive)
[4]; [8]
  fold change: 1.06 (inactive)
[4]; [9]
  fold change: 0.521
[4]; [10]
  cell count: 10700
[4]; [11]
  cell count: 10100
[5]
  outcome: inactive
[6]
  z-score: 0.675 (inactive)

## Nc1nc(OCC2CCCCC2)c2[nH]cnc2n1
[2]
  inhibition: -2% (inactive)
[3]
  fluorescence ratio (interference): 1 (inactive)
[4]; [8]
  fold change: 1.47 (inactive)
[4]; [9]
  fold change: 1.19
[4]; [10]
  cell count: 7330
[4]; [11]
  cell count: 4990
[5]
  outcome: inactive
[6]
  z-score: -0.68 (inactive)

## Cc1cc2c(cc1Cl)N(C(=O)Nc1ccnc3ccccc13)CC2
[2]
  inhibition: -1% (inactive)
[3]
  fluorescence ratio (interference): 0.9 (inactive)
[4]; [8]
  fold change: 1.12 (inactive)
[4]; [9]
  fold change: 1.03
[4]; [10]
  cell count: 10500
[4]; [11]
  cell count: 9390
[5]
  outcome: inactive
[6]
  z-score: -0.09 (inactive)

## c1ccc2c(c1)CCC[C@H]2Nc1nc2ccccc2[nH]1
[2]
  inhibition: -3% (inactive)
[3]
  fluorescence ratio (interference): 1 (inactive)
[4]; [8]
  fold change: 1.09 (inactive)
[4]; [9]
  fold change: 0.557
[4]; [10]
  cell count: 7820
[4]; [11]
  cell count: 7150
[5]
  outcome: inactive
[6]
  z-score: -0.675 (inactive)
